Hits are enriched below; roughly 1.5% of the tested compounds scored in any of these assays.
MEX-5 binding = MEX-5 zinc finger RNA-binding disruptors – biochemical, C. elegans, fluorescence polarization, MLPCN library, primary screen; Zinc finger protein mex-5 (Caenorhabditis elegans), Q9XUB2; MEX-5/FITC-TCR2 RNA binding; stronger effect = lower value; activity score (negative = inhibition of binding), % at 10 µM; actives 0.38% (n = 300,000); AID 1832, 2009;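 active = inhibition past about -25% in most replicates, and total fluorescence under double the plate's negative control median, limit read from the data; inconclusive = replicates evenly split on the limit, or fluorescence at least double controls; inactive = too little inhibition in most replicates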;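 also: 0% = DMSO and -100% = 5 µM competing unlabeled TCR2 RNA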
Bcl-xL primary = inhibitors of human Bcl-xL, primary screen, biochemical, fluorescence polarization, HTS | Bcl-2-like protein 1 (Homo sapiens), Q07817 | inhibition, % at 10.9 µM | actives 0.7% (n = 320,000) | GST-Bcl-xL / FITC-Bim BH3 peptide fluorescence polarization | AID 2129, 2009;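 active = inhibition above the mean of all tested compounds plus 3 SD, cutoff set per campaign, cut at about 30% in these data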;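 also: 0% = DMSO wells and 100% = unlabeled Bim-BH3 peptide competitor; inhibitors lower millipolarization by displacing the labeled peptide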
MCL1 BIM primary = inhibitors of MCL1 binding to BIM-BH3, primary screen, biochemical, fluorescence polarization; Induced myeloid leukemia cell differentiation protein Mcl-1 (Homo sapiens), Q07820; GST-MCL1 / FITC-Bim-BH3 fluorescence polarization; inhibition, % at 10.9 µM; actives 0.68% (n = 320,000); AID 2057, 2009;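 active = inhibition above the mean inhibition of all tested compounds plus 3 SD, set per campaign, cut at about 40% in these data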;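 also: 0% = DMSO wells and 100% = unlabeled Bim-BH3 peptide control; higher means more loss of mP so more displacement of Bim peptide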
EBV gp42 block = Epstein-Barr virus gp42 inhibitors, primary screen, biochemical, uHTS, fluorescence polarization; Glycoprotein 42 (Epstein-Barr virus (strain AG876)), Q1HVG2; Fluorescence polarization binding assay, mP read-out; inhibition, % (tested at 21.74 µM); actives 0.42% (n = 220,000); AID 1085, 2008; in the data active = inhibition above about 50%
E coli Lon inh = inhibitors of E. coli Lon protease, primary screen, biochemical, fluorescence polarization; P0A9M0; purified E. coli Lon protease; inhibition, % at 7.94 µM; actives 0.42% (n = 360,000); AID 602123, 2011; in the data active = inhibition above about 13%, passing the limit was not always enough;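 also: 0% = enzyme with probe and DMSO and 100% = no enzyme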
GLD-1 RNA inh = GLD-1/TGE RNA complex disruptors, primary screen, biochemical, fluorescence polarization; actives 0.44% (n = 320,000); inhibition, % at 5.96 µM; purified GLD-1 + fluorescein TGE RNA; Female germline-specific tumor suppressor gld-1 (Caenorhabditis elegans), Q17339;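 active = percent inhibition above a per-plate cutoff, the plate mean of test compounds plus 3 SD, cut at about 30% in these data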;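 also: 0% = DMSO wells with GLD-1 and probe and 100% = wells lacking GLD-1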
Target sequence (Q17339 whole entry, looked up): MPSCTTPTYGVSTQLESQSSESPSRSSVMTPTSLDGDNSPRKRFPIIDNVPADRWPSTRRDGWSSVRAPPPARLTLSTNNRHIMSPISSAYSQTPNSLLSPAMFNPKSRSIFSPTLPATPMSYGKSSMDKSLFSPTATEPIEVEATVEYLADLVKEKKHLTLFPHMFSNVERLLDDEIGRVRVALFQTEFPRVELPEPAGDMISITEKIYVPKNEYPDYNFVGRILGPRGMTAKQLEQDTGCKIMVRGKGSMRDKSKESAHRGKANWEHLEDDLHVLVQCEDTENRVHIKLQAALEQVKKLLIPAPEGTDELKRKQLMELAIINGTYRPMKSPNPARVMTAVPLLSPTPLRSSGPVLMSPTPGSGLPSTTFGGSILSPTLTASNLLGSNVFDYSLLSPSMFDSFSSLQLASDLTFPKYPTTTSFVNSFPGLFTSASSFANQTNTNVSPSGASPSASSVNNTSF
Bcl-xL conf = Bcl-xL inhibitors blocking Bim BH3 binding, confirmation, counter-screen for MCL1 inhibitor project, biochemical, fluorescence polarization. shares compounds with MCL1 BIM primary. GST-Bcl-xL / FITC-Bim BH3 peptide FP binding. inhibition, % at 10.9 µM. actives 54% (n = 1,700). AID 2166, 2009;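 active = inhibition above a cutoff equal to the mean inhibition of all tested compounds plus 3 SD, cut at about 30% in these data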;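 also: 0% = DMSO wells and 100% = unlabeled Bim BH3 control peptide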
MCL1 inh confirm = inhibitors of MCL1 binding to BIM-BH3, confirmation, biochemical, fluorescence polarization, triplicate; shares compounds with MCL1 BIM primary; GST-MCL1 / FITC-Bim-BH3 fluorescence polarization; actives 61% (n = 1,700); inhibition, % at 10.9 µM;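 active = inhibition above the average of all tested compounds plus 3 SD, cut at about 40% in these data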;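 also: 0% = DMSO wells and 100% = unlabeled Bim-BH3 control peptide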
* marks the source's active call; other numbers are inactive results; u = inconclusive; x = no result shown.

SMILES	MEX-5 binding	Bcl-xL primary	MCL1 BIM primary	EBV gp42 block	E coli Lon inh	GLD-1 RNA inh	Bcl-xL conf	MCL1 inh confirm
Cc1ccc(S(=O)(=O)N(C)C)cc1NC(=O)COC(=O)CNC(=O)c1cccs1	-5	8	-8	x	-2	6	x	x
CC1(C)CC(=O)C2=C(C1)Nc1ccccc1N=C2	-16	91*	106*	31	x	63*	29	27
O=C(CN1CCc2ccccc21)NCc1ccc2c(c1)OCO2	1	6	-2	-17	1	-4	x	x
COc1cccc(CN2C(=O)c3cccc(N)c3C2=O)c1	-21	50*	58*	59*	18	44*	33*	53*
Brc1ccc(C2=Nc3cccc4cccc(c34)N2)o1	-1	20	41*	-11	-7	0	8	14
Cc1cc(=O)n(Nc2ccccc2)c(O)c1C#N	x	x	x	x	-27	x	x	x
C#CCn1c(O)c(N=NC(=O)CNC(=O)c2cccnc2)c2ccccc21	-3	6	11	x	9	5	x	x
O=C(O)CC1S/C(=N/N=C/c2ccc(-c3ccc(Cl)c([N+](=O)[O-])c3)o2)NC1=O (stereo unspecified)	-9	19	41*	9	3	3	12	37
CCCC1Nc2ccc(C(=O)O)cc2C2C=CCC12 (stereo unspecified)	-49*	49*	87*	-2	13	23	4	3
N#C/C(=C/c1ccco1)C(N)=S	-1	35*	58*	-3	-10	17	17	25
Cc1ccc(S(=O)(=O)NC(=O)C2CCCCC2)cc1	x	7	3	x	7	6	x	x
Nc1cccc2c(=O)c3ccccc3[nH]c12	-4	29	41*	x	12	7	37*	25
COc1ccc(Br)cc1/C=c1\sc2nc(-c3ccco3)nn2c1=O	2	40*	80*	x	-21	-18	9	50*
COc1ccccc1OCc1nnc(SCC(=O)NCc2ccco2)n1Cc1ccco1	-1	9	46*	40	-17	2	15	38
CCCCCCCCC(c1nc2cc(C)c(C)cc2[nH]1)n1c(=O)c(-c2ccccc2Br)nc2ccccc21 (stereo unspecified)	x	x	x	x	-2	x	x	x
COc1ccc(C(=O)C2CCCN(Cc3cccn3-c3ccc(Cl)cn3)C2)c(OC)c1 (stereo unspecified)	1	6	6	7	-1	-8	x	x
O=C(O)CN1C(=O)/C(=C\c2cc([N+](=O)[O-])ccc2OCc2ccccc2Cl)SC1=S	-10	3	51*	x	-5	4	22	47*
Cc1ccc(OCCC(=O)OC(C)C(=O)Nc2c(C)n(C)n(-c3ccccc3)c2=O)cc1 (stereo unspecified)	4	4	5	x	3	1	x	x
CCCCCCCCOc1ccc(C2OC34CCCCC3C(C#N)(C#N)C2(C#N)C(=N)O4)cc1 (stereo unspecified)	-87*	157*	180*	-5	27*	107*	107*	124*
Cc1ccc2nc3c(cc(C(=O)NCc4ccco4)c(=N)n3C3CCCC3)c(=O)n2c1	-12	69*	83*	x	-2	37*	74*	94*

Bioassay records (PubChem BioAssay)
